# Unmarked numbers belong to inactive results.
# Columns and labels:
# Assay in all cases: log2 ratio of Biotin-Ahx-Ub-VS probe labelling (fragment/DMSO); higher = less target engagement (more negative = stronger competition), active = hit call of the paper (q ≤ 0.05, log2 ratio ≤ -1)
# Conditions in all cases: compound concentration: 200 uM; treatment time: 3 h
# ALG13 = molecular target: T1, ALG13 (UniProt Q9NP73)
# T1 sequence (whole entry): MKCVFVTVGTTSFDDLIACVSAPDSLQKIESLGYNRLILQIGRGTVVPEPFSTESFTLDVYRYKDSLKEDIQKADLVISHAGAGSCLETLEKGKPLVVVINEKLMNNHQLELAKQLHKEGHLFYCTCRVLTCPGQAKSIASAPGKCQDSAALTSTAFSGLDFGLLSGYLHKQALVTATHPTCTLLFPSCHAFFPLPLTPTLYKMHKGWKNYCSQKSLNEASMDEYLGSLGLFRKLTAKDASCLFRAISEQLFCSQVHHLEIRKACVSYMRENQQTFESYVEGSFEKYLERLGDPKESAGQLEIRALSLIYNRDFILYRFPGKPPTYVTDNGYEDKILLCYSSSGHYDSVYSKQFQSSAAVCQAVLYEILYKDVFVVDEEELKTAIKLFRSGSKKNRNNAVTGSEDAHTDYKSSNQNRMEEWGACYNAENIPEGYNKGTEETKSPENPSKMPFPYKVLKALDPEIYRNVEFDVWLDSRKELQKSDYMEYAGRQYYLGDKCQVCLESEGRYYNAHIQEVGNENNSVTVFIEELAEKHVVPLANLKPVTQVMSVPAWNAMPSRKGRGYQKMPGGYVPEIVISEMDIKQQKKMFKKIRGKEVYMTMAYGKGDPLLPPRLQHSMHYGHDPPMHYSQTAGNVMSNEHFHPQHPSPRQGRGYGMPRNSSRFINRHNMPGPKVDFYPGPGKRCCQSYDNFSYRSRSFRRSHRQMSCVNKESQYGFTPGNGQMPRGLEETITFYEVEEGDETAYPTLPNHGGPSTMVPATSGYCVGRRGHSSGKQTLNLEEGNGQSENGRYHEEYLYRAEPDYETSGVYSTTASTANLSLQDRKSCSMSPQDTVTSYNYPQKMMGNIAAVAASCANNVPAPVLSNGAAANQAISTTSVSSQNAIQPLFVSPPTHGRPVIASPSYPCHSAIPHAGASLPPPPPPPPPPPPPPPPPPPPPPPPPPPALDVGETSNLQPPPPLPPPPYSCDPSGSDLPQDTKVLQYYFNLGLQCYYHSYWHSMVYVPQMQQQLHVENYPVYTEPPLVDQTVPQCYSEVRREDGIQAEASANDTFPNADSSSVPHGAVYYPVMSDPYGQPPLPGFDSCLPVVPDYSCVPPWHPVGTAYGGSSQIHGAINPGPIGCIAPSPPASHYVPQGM
# How it was run: (§1)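 Fragment (200 µM) or vehicle was incubated for 3 h with triplicate HEK293T lysate samples of 495 µg, which were then treated with Biotin-Ahx-Ub-VS at 0.5 µM final for 1 h. Labelled DUBs were enriched on NeutrAvidin, digested with LysC and trypsin, and analysed by diaPASEF LC-MS/MS. Values are average log2 fragment/vehicle ratios from an unpaired t-test on global-median-normalised Spectronaut label-free quantities, using proteins with ≥2 unique peptides.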
# ATXN3 = ATXN3 (UniProt P54252)
# ATXN3, sequence (P54252 whole entry): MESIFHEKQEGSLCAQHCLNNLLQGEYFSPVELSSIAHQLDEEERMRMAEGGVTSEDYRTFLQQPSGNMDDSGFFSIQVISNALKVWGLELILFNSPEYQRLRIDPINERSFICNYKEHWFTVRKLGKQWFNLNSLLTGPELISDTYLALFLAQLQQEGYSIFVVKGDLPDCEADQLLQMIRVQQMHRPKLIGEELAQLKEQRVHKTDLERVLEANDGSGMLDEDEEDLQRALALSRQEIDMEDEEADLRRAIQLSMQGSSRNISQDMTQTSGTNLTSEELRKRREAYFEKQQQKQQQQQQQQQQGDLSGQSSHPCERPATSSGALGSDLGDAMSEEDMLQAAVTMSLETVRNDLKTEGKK
# How it was run: as §1
# BAP1 = molecular target: T2, BAP1 (UniProt Q92560)
# T2 sequence (whole entry): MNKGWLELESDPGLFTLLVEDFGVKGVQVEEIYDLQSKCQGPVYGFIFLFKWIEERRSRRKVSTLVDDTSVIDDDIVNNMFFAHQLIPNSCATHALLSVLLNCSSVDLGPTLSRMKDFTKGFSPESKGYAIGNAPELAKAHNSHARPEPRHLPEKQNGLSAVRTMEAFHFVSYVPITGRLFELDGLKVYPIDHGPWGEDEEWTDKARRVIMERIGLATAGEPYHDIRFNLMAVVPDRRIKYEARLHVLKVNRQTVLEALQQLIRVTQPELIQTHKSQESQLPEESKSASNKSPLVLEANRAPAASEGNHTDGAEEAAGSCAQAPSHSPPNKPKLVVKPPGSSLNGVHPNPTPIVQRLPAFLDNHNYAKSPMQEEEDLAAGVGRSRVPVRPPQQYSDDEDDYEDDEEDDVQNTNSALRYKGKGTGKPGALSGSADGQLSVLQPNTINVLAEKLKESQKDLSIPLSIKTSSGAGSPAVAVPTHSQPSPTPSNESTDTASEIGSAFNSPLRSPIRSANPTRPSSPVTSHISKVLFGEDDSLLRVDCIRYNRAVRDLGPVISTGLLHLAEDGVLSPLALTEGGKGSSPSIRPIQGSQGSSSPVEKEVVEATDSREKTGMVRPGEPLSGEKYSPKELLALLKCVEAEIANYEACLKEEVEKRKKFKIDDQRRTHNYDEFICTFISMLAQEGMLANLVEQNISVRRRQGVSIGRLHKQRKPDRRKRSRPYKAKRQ
# How it was run: as §1
# EIF3F = EIF3F (UniProt O00303)
# EIF3F, sequence (O00303 whole entry): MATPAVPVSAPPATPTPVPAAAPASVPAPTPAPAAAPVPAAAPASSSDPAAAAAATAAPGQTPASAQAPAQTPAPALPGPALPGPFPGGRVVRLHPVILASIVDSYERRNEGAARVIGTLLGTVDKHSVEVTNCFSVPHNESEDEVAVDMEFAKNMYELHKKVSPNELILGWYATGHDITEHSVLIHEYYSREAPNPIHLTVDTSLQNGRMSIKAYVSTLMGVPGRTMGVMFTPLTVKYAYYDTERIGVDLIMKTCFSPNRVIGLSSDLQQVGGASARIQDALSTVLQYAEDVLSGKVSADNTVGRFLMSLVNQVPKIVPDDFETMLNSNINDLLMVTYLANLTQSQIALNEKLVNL
# How it was run: as §1
# EIF3H = EIF3H (UniProt O15372)
# EIF3H, sequence (O15372 whole entry): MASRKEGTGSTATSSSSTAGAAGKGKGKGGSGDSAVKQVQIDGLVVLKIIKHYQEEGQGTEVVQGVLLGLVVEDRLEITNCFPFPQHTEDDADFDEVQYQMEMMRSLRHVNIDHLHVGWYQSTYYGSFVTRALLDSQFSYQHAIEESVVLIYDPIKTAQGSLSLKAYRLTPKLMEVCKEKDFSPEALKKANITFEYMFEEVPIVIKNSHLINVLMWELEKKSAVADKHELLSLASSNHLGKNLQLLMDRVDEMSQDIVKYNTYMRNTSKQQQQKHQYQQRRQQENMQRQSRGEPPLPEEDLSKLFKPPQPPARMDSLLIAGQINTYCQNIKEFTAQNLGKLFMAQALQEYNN
# How it was run: as §1
# FAM105A = molecular target: T3, FAM105A (UniProt Q9NUU6)
# T3 sequence (whole entry): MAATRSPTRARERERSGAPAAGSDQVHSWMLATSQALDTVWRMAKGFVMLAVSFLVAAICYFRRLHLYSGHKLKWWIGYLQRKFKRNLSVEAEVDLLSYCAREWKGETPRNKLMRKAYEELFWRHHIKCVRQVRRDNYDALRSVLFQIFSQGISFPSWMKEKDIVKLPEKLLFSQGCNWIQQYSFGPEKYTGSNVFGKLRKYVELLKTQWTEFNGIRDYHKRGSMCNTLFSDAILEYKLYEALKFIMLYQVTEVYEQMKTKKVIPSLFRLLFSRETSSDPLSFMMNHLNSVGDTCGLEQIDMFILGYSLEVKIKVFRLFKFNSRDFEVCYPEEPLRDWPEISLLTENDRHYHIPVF
# How it was run: as §1
# OTUB1 = OTUB1 (UniProt Q96FW1)
# OTUB1, sequence (Q96FW1 whole entry): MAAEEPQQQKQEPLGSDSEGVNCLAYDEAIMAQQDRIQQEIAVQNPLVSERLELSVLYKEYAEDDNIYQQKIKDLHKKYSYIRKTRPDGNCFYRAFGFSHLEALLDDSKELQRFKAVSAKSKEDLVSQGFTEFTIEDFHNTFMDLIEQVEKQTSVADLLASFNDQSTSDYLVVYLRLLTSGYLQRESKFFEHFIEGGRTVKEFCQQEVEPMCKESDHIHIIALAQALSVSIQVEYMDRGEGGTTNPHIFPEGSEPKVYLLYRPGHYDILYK
# How it was run: as §1
# OTUD4 = molecular target: T4, OTUD4 (UniProt Q01804)
# T4 sequence (whole entry): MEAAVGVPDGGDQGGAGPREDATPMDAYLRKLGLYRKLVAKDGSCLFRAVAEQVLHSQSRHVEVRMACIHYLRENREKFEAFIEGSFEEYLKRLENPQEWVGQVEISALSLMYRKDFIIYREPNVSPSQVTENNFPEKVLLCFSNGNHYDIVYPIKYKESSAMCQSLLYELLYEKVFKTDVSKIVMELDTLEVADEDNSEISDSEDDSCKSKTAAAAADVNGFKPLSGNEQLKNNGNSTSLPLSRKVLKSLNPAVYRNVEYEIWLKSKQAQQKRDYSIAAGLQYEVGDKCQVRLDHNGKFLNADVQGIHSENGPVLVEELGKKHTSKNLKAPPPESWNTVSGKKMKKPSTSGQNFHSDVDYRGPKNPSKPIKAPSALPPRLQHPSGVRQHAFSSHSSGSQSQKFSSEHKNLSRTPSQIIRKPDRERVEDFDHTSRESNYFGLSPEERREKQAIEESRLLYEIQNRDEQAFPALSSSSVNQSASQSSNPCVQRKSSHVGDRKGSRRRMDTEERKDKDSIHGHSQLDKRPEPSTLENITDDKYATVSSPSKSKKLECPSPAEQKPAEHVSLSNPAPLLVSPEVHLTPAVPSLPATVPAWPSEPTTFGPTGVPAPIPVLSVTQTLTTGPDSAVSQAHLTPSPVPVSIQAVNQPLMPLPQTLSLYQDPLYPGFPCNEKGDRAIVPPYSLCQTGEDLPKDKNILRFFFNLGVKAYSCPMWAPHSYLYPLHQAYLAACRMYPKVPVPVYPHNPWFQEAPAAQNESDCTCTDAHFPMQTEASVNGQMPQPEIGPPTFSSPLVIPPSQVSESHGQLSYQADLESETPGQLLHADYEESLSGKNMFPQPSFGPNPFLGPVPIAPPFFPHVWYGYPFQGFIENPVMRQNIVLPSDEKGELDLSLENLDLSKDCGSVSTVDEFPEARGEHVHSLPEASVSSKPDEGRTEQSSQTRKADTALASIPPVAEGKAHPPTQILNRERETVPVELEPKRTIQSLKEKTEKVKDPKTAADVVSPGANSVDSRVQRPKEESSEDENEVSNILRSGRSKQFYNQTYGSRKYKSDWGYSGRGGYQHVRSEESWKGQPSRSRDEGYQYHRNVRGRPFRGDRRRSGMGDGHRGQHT
# How it was run: as §1
# OTUD5 = molecular target: T5, OTUD5 (UniProt Q96G74)
# T5 sequence (whole entry): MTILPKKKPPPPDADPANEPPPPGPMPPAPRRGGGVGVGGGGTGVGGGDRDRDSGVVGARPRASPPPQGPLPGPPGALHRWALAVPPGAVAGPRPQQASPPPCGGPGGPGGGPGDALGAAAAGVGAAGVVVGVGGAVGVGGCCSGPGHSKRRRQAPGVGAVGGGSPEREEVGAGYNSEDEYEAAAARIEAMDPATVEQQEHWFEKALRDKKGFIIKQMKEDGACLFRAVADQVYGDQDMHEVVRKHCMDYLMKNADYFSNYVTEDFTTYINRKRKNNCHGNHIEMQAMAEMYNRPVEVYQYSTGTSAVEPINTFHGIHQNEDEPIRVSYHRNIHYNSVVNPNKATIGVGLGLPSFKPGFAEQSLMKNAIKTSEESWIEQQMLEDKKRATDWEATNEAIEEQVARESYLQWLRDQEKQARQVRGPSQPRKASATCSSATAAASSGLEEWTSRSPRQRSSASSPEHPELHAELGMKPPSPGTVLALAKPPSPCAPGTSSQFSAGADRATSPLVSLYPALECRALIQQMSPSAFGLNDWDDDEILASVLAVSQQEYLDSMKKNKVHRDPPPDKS
# How it was run: as §1
structure (smiles),measurement,setting,value
N#Cc1cnn(-c2ccccc2)c1NC(=O)CCl,log2 ratio of Biotin-Ahx-Ub-VS probe labelling,ALG13,0.0569
same,log2 ratio of Biotin-Ahx-Ub-VS probe labelling,ATXN3,-1.2 (active)
same,log2 ratio of Biotin-Ahx-Ub-VS probe labelling,BAP1,-4.3 (active)
same,log2 ratio of Biotin-Ahx-Ub-VS probe labelling,EIF3F,-0.258
same,log2 ratio of Biotin-Ahx-Ub-VS probe labelling,EIF3H,0.233
same,log2 ratio of Biotin-Ahx-Ub-VS probe labelling,FAM105A,-0.0309
same,log2 ratio of Biotin-Ahx-Ub-VS probe labelling,OTUB1,-0.0957
same,log2 ratio of Biotin-Ahx-Ub-VS probe labelling,OTUD4,-0.641
same,log2 ratio of Biotin-Ahx-Ub-VS probe labelling,OTUD5,-0.526

# From the supplement of paper PMC11732987, “Enantioselective OTUD7B fragment discovery through chemoproteomics screening and high-throughput optimisation” (Communications Chemistry, 2025)
